Screening results deposited in PubChem BioAssay by National Center for Advancing Translational Sciences (NCATS).
ERK AVP block: vasopressin-driven ERK pathway inhibition. HEK293-V1b, vasopressin-stimulated pERK AlphaScreen. 0.99% of 72,000 active. Potency, µM (highest dose often 57.5 µM), hits mostly inhibitors. AID 995; note: nearly all actives have a fitted effect of over 55% in size
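V1b-HEK293 cells; cpd 30 min 37C; 25 nM vasopressin 5 min; lyse 10 min; AlphaScreen beads 5 hr RT. Normalized to DMSO basal and 25 nM vasopressin; AC50 by Hill fit.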
ALOX15 inhib: inhibitors of human 15-lipoxygenase (ALOX15); purified 15hLO-1, xylenol orange hydroperoxide absorbance; Potency, µM (titrated, usually from 57.1 µM), hits mostly inhibitors; 1.4% of 74,000 active; note: nearly all actives have a fitted effect of over 55% in size
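Purified human 15hLO-1 (40 nM) in 25 mM Hepes pH 7.5, 0.01% Triton X-100, preincubated 15 min RT with compound, then 50 uM arachidonic acid for 6 min. Hydroperoxide read by ferrous/xylenol orange, 30 min; 573/405 nm absorbance ratio gave progress.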
HSD17B inh: inhibitors of human HSD17B10 dehydrogenase. Q99714. recombinant HSD17B10, NADH fluorescence kinetic. Potency, µM (doses to about 57.1 µM), usual class: inhibitors. 7.6% of 75,000 active;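 note: the protocol describes HADH2 (HSD17B10) and not the HSD17B4 of the title; nearly all actives have a fitted effect of over 70% in size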
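Activity followed as NADH fluorescence increase (ex 360, em 450 nm) every 30 seconds for 4 min, using final 90 uM beta-hydroxybutyryl CoA and 1 mM NAD+. Recombinant His-tagged enzyme, 20 nM, pH 9.0 Tris buffer, 15 min compound preincubation.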
Luciferase inh: inhibitors of firefly luciferase; P08659; purified firefly luciferase, luminescence, 8 min; Potency, µM (highest dose often 57.1 µM), usual class: inhibitors; 2.2% of 72,000 active; AID 411; note: nearly all actives have a fitted effect of over 40% in size
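Substrate buffer containing 10 uM ATP (pH 7.2 imidazole, Mg2+, KCl, detergent, BSA) is dispensed, compound pinned in, then luciferase/luciferin detector mix added. After 8 min at ambient temperature, light output is measured.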
HADH2 inh: blocks human hydroxyacyl-CoA dehydrogenase type II | AID 886 | Potency, µM (series often up to 57.1 µM), actives largely listed as inhibitors | Q99714 | 3.4% of 73,000 active | recombinant HADH2, NADH fluorescence, beta-hydroxybutyryl-CoA; note: nearly all actives have a fitted effect of over 60% in size
Target sequence (Q99714 whole entry, looked up, one chain of several): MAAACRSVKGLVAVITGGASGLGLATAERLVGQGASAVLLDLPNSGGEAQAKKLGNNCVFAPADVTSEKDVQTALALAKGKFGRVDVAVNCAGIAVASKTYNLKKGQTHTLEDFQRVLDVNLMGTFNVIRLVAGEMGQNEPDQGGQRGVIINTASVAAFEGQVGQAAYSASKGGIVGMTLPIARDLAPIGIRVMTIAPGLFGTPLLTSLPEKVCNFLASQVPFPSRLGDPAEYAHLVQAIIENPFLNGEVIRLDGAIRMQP
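His-tagged recombinant enzyme from E. coli, 20 nM, preincubated 15 min RT with compound; reaction started with 1 mM NAD+ and 90 uM beta-hydroxybutyryl-CoA in 100 mM Tris-HCl pH 9.0. NADH fluorescence (ex 360/em 450) read over 4 min; last-minus-first difference.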
Bst PK mod: modulators of Bacillus stearothermophilus pyruvate kinase | purified pyruvate kinase, luminescence ATP production; ribose 5-phosphate activator present at AC10 | Potency, µM | 1.2% of 51,000 active; in the data active = potency below about 11 µM; inconclusive = mostly about 12 µM to 25 µM;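 the screen sought inhibitors and activators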
Numbers stand for hits; n = inactive; u = inconclusive; x = not tested or not shown; [ ] = remark or other dose. Hits are enriched below; roughly 11% of the tested compounds scored in any of these assays. Unless noted, calls come from the whole dose curve; as a rule, active = well fitted curve in the direction sought with a large enough effect; inconclusive = small, poorly fitted or top-dose-only effect, or another doubt; inactive = no such curve, though single readings can be large; an effect the other way counts as inactive or inconclusive.

SMILES	ERK AVP block	ALOX15 inhib	HSD17B inh	Luciferase inh	HADH2 inh	Bst PK mod
CC(=O)N1CCC2(CCCN(C(c3ccccc3)c3ccccc3)C2)CC1	n	n	n	n[11.4 µM]	n	x
Cc1cc(NC(=O)CSc2nc3c(c(-c4cccnc4)c2C#N)CCC3)no1	n	n[11.4 µM]	25.1µM	n	n[11.4 µM]	x
COc1ccc(-c2ncc3ccccn23)cc1	n	n	32µM	16µM	u	x
NNS(=O)(=O)c1cc(C(=O)O)cc(C(=O)O)c1	n[11.5 µM]	n[11.4 µM]	n[11.4 µM]	n[11.4 µM]	n[11.4 µM]	x
CCc1ccc(OCC(=O)Nc2ccc(-c3nc4ccccc4o3)c(O)c2)cc1	n	n	25.1µM	n	u	x
O=C(CCCc1ccccc1)N1CCc2ccccc21	n	n[11.4 µM]	n	13µM	n[11.4 µM]	x
Cc1nn(-c2ccccc2)c2sc(C(=O)N(CC(=O)NC3CCCC3)Cc3ccco3)cc12	n	n	u	n	n	n
O=C(c1ccc(-c2cccc(C(F)(F)F)c2)o1)N1CCOCC1	n	n	n	n	n	n
COc1ccc(O[C@H]2C=C[C@@H](c3ccccc3)O[C@H]2COC(=O)N2CCCCC2)cc1	n[11.5 µM]	n[11.4 µM]	n[11.4 µM]	n[11.4 µM]	u	x
Cc1nc2c(c(C)nn2-c2ccccc2)c(C)c1Cl	x	n	32µM	n	n	x
Cn1c(=O)c2[nH]c(CCCCC(=O)O)nc2n(C)c1=O	n[11.5 µM]	n[11.4 µM]	n[11.4 µM]	n[11.4 µM]	n[11.4 µM]	x
CCN1C(=O)[C@H]2[C@H]3[C@H](O)[C@H](O)C/C(=N/OC[C@@H](C)[C@H](OCc4ccccc4)C(C)C)[C@@H]3CC[C@@H]2C1=O	n[11.5 µM]	n[11.4 µM]	n[11.4 µM]	n[11.4 µM]	n[11.4 µM]	x
O=c1c(CCc2ccccc2)nc2cnc(N3CCOCC3)nc2n1Cc1cccs1	n	n	10µM	n[11.4 µM]	n	x
O=C(Nc1cccc(-c2nc3cc(Cl)ccc3o2)c1)C1CCCO1 (stereo not given)	20µM	n	u	n	n	n
COc1cccc(-c2nc(-c3ccc(NC(=O)c4cccnc4)cc3)no2)c1	n	n	25µM	n	n	n
CCNc1ncc2nc(-c3ccccc3)c(=O)n(CCc3ccccc3)c2n1	u	n	16µM	n[11.4 µM]	n	x
COc1ccc(-c2cn3c(C)c(C(=O)NC(C)C)sc3n2)cc1	n	n	n	n	n	n
COCCNC(=O)c1cc2c(=O)n3cccc(C)c3nc2n(Cc2ccncc2)c1=N	n	n	n	n	n	n
CCc1cc2c(nc1CC)CCN(CC/C(C)=N/OC[C@@H](C)[C@H](OCc1ccccc1)C(C)C)C2	n[11.5 µM]	n[11.4 µM]	n[11.4 µM]	n[11.4 µM]	n[11.4 µM]	x
COC(=O)Nc1nnc(-c2ccccc2Cl)s1	n	n	31.6µM	u	31.6µM	x
CCn1c(C)csc1=NC(=O)c1ccccc1O	n	n	n	13µM	n	n
CCn1c(/N=C/c2c[nH]c3ccccc23)nc2ccccc21	n	n	n	3.98µM	n	2.69
COc1cccc(Nc2ncc3nc(-c4ccccc4)c(=O)n(C[C@H]4CCCO4)c3n2)c1	n	n	n	n[11.4 µM]	n	x
Oc1cc2c(c(Cl)c1O)CCNC[C@H]2c1ccccc1	n	n	7.94µM	n	0.0398µM	x
Cc1cc(=O)n2[nH]c(C)c(-c3ccc(Cl)cc3)c2n1	n	n	20µM	n	u	x
SMILES	ERK AVP block	ALOX15 inhib	HSD17B inh	Luciferase inh	HADH2 inh	Bst PK mod
Cc1cc(C)c2c(N)c(C(=O)N3CCN(c4ncccn4)CC3)sc2n1	n	n	25.1µM	n	n	n
CCOCCCNc1ncnc2c1[nH]c1ccccc12	40µM	n	u	n	n	x
CCCCOc1ncnc2c1[nH]c1ccccc12	u	n	7.9µM	n	n	x
O=C(O)NCC1CCCCC1 (tested in a mixture with another compound)	n[11.5 µM]	n[11.4 µM]	n[11.4 µM]	n[11.4 µM]	n[11.4 µM]	x
O=C(CSc1nnc(-c2ccccc2)o1)c1nnc(-c2ccccc2)o1	n	20µM	25µM	n	u	n
CC(C)(C)c1cc(Br)c(O)c(CN(Cc2cc(C(C)(C)C)cc(Br)c2O)C2CCCCC2)c1	n[11.5 µM]	n[11.4 µM]	n[11.4 µM]	n[11.4 µM]	u	x
CS(=O)(=O)Nc1ccccc1C(=O)NCc1ccco1	n	n	25µM	n	25µM	n
